We go through 8 compounds from PubChem BioAssay (NCI).

Where “and” joins values, the source holds several entries; their conditions need not be identical. Equal entries are not always repeated. About 83,000 compounds went through this panel and 20% of them were active in at least one assay; those are over-represented in the sample as a whole.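 Growth was measured after 48 h exposure to one concentration of compound in 96-well plates. Values under 10 count as active.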 A number with no mark means an inactive call. Calls of active or inactive are those of the source.

Common to all, as to experiment: NCI-60 one-dose screen, 48 h (100 = growth as untreated, 0 = no growth, -100 = all killed)
For one assay, the system named is HCT-15 colon. The settings on record: 10 µM.
Another assay has as its system HT29 colon. The settings on record: 10 µM.
A further assay deals with SNB-75 CNS. The following applies: 10 µM.
The subject of the next assay is SNB-19 CNS. The settings on record: 10 µM.
The test system of a further assay is U251 CNS. The settings on record: 10 µM.
In the next assay the test system is PC-3 prostate. The following applies: 10 µM.
In a further assay the test system is SK-MEL-5 melanoma. The settings on record: 10 µM.
The test system of a further assay is UACC-62 melanoma. The settings on record: 10 µM unless noted.
Another assay deals with LOX IMVI melanoma. The following applies: 10 µM.
The next assay has as its system SK-MEL-28 melanoma. The settings on record: 10 µM.
Another assay relates to SK-MEL-2 melanoma. The following applies: 10 µM.
Another assay concerns EKVX NSCLC. The following applies: 10 µM.
In the next assay the test system is SN12C renal. The settings on record: 10 µM.
The test system of the next assay is UO-31 renal. The settings on record: 10 µM.
For a further assay, the system named is TK-10 renal. The settings on record: 10 µM unless noted.
The subject of another assay is ACHN renal. The following applies: 10 µM.
The next assay deals with A498 renal. The settings on record: 10 µM.
For the next assay, the system named is HL-60(TB) leukemia. The following applies: 10 µM.
The next assay deals with CCRF-CEM leukemia. The following applies: 10 µM.
In another assay the test system is CAKI-1 renal. The settings on record: 10 µM.

As for `COc1ccccc1/C=C/[N+](=O)[O-]`, the growth in the assay with HCT-15 colon was 42.3%; with HT29 colon, 39.5%; with SNB-75 CNS it was 69.4%; with SNB-19 CNS it was 86.9%; in the assay with U251 CNS, 50.3%; in the assay on PC-3 prostate it was 64.1%. For the same compound, the growth in the assay on SK-MEL-5 melanoma was 83.4%; in the assay with UACC-62 melanoma, 73%; with LOX IMVI melanoma it was 37.4%; in the assay with SK-MEL-28 melanoma it was 79.4%; with SK-MEL-2 melanoma, 104%; with EKVX NSCLC, 72.6%. Further, the growth with SN12C renal was 83.2%; with UO-31 renal it was 62%; in the assay with TK-10 renal, 72.9%; in the assay on ACHN renal, 55.5%; with A498 renal, 109%; with HL-60(TB) leukemia, 6.74% (active).
With `O=C(CBr)Nc1ccccc1`, the growth with HT29 colon is 103%; in the assay with SNB-75 CNS it was 100%; with SNB-19 CNS, 94.9%; with U251 CNS it was 91.6%; in the assay on PC-3 prostate, 95.2%; in the assay with SK-MEL-5 melanoma, 97.3%. The growth in the assay with UACC-62 melanoma is 99.6%; in the assay on LOX IMVI melanoma it was 9.08% (active); with SK-MEL-28 melanoma, 113%; with SK-MEL-2 melanoma, 97%; with EKVX NSCLC, 111%; in the assay with SN12C renal, 91%. Besides, the growth in the assay with UO-31 renal was 84.9%; with TK-10 renal, 87.4%; in the assay with ACHN renal it was 104%; with HL-60(TB) leukemia it was 96.1%; in the assay with CCRF-CEM leukemia, 14.7%.
On to `O=[N+]([O-])c1ccc(Br)c([N+](=O)[O-])c1`, for which the growth with HCT-15 colon is 36.6%; in the assay on HT29 colon it was 75.4%; in the assay on SNB-19 CNS, 101%; in the assay on U251 CNS, 99.1%; in the assay on PC-3 prostate, 91.8%; in the assay on SK-MEL-5 melanoma, 95.8%. The growth with UACC-62 melanoma was 103%; with LOX IMVI melanoma it was 13.3%; in the assay with SK-MEL-28 melanoma, 101%; in the assay on SK-MEL-2 melanoma it was 96.8%; in the assay on EKVX NSCLC, 115%; in the assay on SN12C renal, 90.1%. Moreover, the growth is -18.2% (active) in the assay on UO-31 renal; 102% with TK-10 renal; 52.6% with ACHN renal; -93.5% (active) in the assay with CAKI-1 renal; 98.3% with A498 renal; 43% with HL-60(TB) leukemia. Moreover, the growth in the assay on CCRF-CEM leukemia is 46.4%.
As to `CC[C@@]1(O)C[C@H](OC2CC(N(C)C)C(O)C(C)O2)c2c(cc3c(c2O)C(=O)c2c(O)ccc(O)c2C3=O)[C@H]1C(=O)OC` (some centres undefined), the growth is -43% (active) with HCT-15 colon; -20.5% (active) in the assay with HT29 colon; -88% (active) with SNB-75 CNS; -36.9% (active) in the assay with SNB-19 CNS; -90.8% (active) in the assay on U251 CNS; -57.4% (active) in the assay on PC-3 prostate. Further, the growth in the assay with SK-MEL-5 melanoma was -100% (active); in the assay on UACC-62 melanoma, -91.4% (active); in the assay on LOX IMVI melanoma, -85.1% (active); in the assay with SK-MEL-2 melanoma, -57.1% (active); with EKVX NSCLC, -47.8% (active); with SN12C renal, -42.7% (active). In addition, the growth in the assay on UO-31 renal is -64.7% (active); in the assay with TK-10 renal it was -50.4% (active); with ACHN renal it was -88.4% (active); with CAKI-1 renal, -71.8% (active); in the assay on HL-60(TB) leukemia it was -68.9% (active); with CCRF-CEM leukemia, -30.1% (active).
For the compound `COc1ccc(/C=C(\C)[N+](=O)[O-])cc1OC`, the growth with HCT-15 colon is 0.0541% (active); in the assay on HT29 colon, -67% (active); in the assay on SNB-75 CNS it was 56.5%; in the assay with SNB-19 CNS, 99.8%; in the assay on PC-3 prostate, 51%; in the assay on SK-MEL-5 melanoma, 54.6%. The growth with UACC-62 melanoma was 32.7%; in the assay with LOX IMVI melanoma it was -58.7% (active); in the assay with SK-MEL-28 melanoma, -67.2% (active); with SK-MEL-2 melanoma, 21.4%; in the assay on SN12C renal, 39.9%; in the assay on UO-31 renal it was -83% (active). Moreover, the growth in the assay with TK-10 renal is -69.2% (active); in the assay with ACHN renal, -59.9% (active); in the assay with HL-60(TB) leukemia, -38.4% (active); in the assay on CCRF-CEM leukemia, -16.4% (active).
For the compound `COc1cc2c(cc1OC)C13CCN4CC5=CCOC6CC(=O)N2C1C6C5CC43` (centres undefined), the growth was 122% and 111% in the assay on HT29 colon; 97.8% and 111% with SNB-75 CNS; 105% and 111% in the assay with SNB-19 CNS; 98% and 98.4% in the assay with U251 CNS; 94.8% and 40% in the assay with PC-3 prostate; 92.9% and 91.1% with SK-MEL-5 melanoma. In addition, the growth with UACC-62 melanoma was 104% and 88.1%; in the assay with LOX IMVI melanoma, 101% and 97.4%; with SK-MEL-28 melanoma it was 114% and 105%; in the assay on SK-MEL-2 melanoma, 116% and 77.5%; in the assay with EKVX NSCLC, 105% and 114%; with SN12C renal it was 97.3% and 91.3%. Also, the growth in the assay on UO-31 renal was 87.9% and 92.8%; in the assay on TK-10 renal it was 112% and 138%; with ACHN renal, 99.6% and 107%; in the assay with HL-60(TB) leukemia, 127% and 80.1%; with CCRF-CEM leukemia, 100% and 76.3%.
For the compound `COc1ccc2c(ccc3oc([N+](=O)[O-])cc32)c1`, the growth with HCT-15 colon was 5.1% (active); with HT29 colon it was -8.59% (active); in the assay on SNB-75 CNS it was -68.5% (active); with SNB-19 CNS it was 5.8% (active); in the assay with U251 CNS it was -8.64% (active); in the assay on PC-3 prostate, 9.56% (active). Further, the growth with SK-MEL-5 melanoma was -80.4% (active); in the assay on UACC-62 melanoma, -60.2% (active); with LOX IMVI melanoma, -35.9% (active); with SK-MEL-28 melanoma, -39.6% (active); in the assay on SN12C renal it was 6.57% (active); with UO-31 renal it was -13.4% (active). Further, the growth is -15% (active) in the assay with TK-10 renal; 2.78% (active) with ACHN renal; 5.89% (active) in the assay with CAKI-1 renal; -31.4% (active) with HL-60(TB) leukemia; 4.13% (active) in the assay with CCRF-CEM leukemia.
`Cc1cc(C(C)(C)c2ccc(O)c(C)c2)ccc1O`: the growth with HCT-15 colon was 93.9%; in the assay on SNB-75 CNS, 73.7%; in the assay with SNB-19 CNS, 100%; in the assay with U251 CNS, 86.6%; in the assay on PC-3 prostate, 123%; in the assay on SK-MEL-5 melanoma, 88%. Also, the growth in the assay with UACC-62 melanoma is 79.3%; in the assay on LOX IMVI melanoma it was 85.3%; in the assay with SK-MEL-28 melanoma, 100%; in the assay with EKVX NSCLC it was 85.2%; in the assay with UO-31 renal it was 79%; with TK-10 renal, 98.9%. The growth is 88.7% in the assay with ACHN renal; 84.7% in the assay with CAKI-1 renal; 102% in the assay on A498 renal; 71.4% with HL-60(TB) leukemia; 127% in the assay with CCRF-CEM leukemia.
